# Compound activity as filed in PubChem BioAssay.
# JMJD2A Tudor inh: JMJD2A Tudor domain (human) inhibition. Potency, µM (doses to about 114 µM), for the others: at the highest dose activity change, negative = inhibition, most hits filed as inhibitors. AlphaScreen JMJD2A-Tudor / H3K4me3 peptide binding. 4.4% of 390,000 active. O75164; also: % is scaled to controls: 0 for no effect and ±100 for the full control effect; nearly all actives have a fitted effect of over 50% in size
# BAZ2B block: blocks human BAZ2B. Potency, µM (series often up to 114 µM), for the others: top-dose activity change, negative = inhibition, hits mostly inhibitors. Q9UIF8. AlphaScreen BAZ2B-H3K14Ac peptide displacement. 4.4% of 360,000 active; also: % is scaled to controls: 0 for no effect and ±100 for the full control effect; nearly all actives have a fitted effect of over 60% in size
#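 Compounds, titrated to a top concentration of 110 uM, were incubated 30 min at room temperature with preformed BAZ2B/acetyl-K14 H3 peptide complex (50 nM each). Proximity signal was measured by AlphaScreen after 20 min with beads.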
# L3MBTL1 inh: blocks human L3MBTL1; AID 485360; Q9Y468; AlphaScreen L3MBTL1–H3K9me1 peptide binding; 0.66% of 230,000 active; Potency, µM (series often up to 57.1 µM), for inactives: top-dose activity, negative = inhibition, actives largely listed as inhibitors; also: % is scaled to controls: 0 for no effect and ±100 for the full control effect; nearly all actives have a fitted effect of over 60% in size
# Target sequence (Q9Y468 whole entry, looked up): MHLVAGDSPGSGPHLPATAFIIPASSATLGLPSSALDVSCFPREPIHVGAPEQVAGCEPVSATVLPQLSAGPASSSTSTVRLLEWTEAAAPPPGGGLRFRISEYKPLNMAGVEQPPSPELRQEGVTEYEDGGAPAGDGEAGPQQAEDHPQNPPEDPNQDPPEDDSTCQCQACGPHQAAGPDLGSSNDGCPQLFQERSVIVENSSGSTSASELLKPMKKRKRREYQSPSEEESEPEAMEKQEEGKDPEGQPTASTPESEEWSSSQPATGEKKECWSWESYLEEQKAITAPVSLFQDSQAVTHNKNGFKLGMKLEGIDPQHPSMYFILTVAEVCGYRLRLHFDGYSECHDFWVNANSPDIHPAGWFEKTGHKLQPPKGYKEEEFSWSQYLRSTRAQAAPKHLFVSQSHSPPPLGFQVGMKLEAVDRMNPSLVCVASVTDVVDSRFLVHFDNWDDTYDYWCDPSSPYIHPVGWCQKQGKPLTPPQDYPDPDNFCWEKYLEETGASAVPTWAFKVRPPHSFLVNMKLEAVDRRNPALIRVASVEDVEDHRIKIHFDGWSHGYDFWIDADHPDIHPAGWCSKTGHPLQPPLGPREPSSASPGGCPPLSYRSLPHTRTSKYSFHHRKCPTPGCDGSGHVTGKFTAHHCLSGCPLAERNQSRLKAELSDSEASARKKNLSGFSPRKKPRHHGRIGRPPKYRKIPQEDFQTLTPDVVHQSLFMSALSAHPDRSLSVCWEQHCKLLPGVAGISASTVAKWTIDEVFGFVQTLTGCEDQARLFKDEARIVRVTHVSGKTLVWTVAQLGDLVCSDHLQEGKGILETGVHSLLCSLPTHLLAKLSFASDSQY
#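 L3MBTL1 50 nM + b-AHA-H3(1-15)K9me1 75 nM, 30 min RT; compound added, 30 min RT; streptavidin donor/Ni-chelate acceptor beads 10 ug/mL each final, 30 min RT dark; AlphaScreen read.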
# G9a block: blocks human histone lysine methyltransferase G9a | Q96KQ7 | AID 504332 | Potency, µM (highest dose often 102 µM), for inactives: top-dose activity, negative = inhibition, usual class: inhibitors | 8.8% of 350,000 active | G9a H3K9 monomethylation, AlphaScreen, 2 h; also: % is scaled to controls: 0 for no effect and ±100 for the full control effect; nearly all actives have a fitted effect of over 75% in size
#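 Signal arises when biotinylated H3K9 peptide, once monomethylated, bridges streptavidin donor and antibody-captured acceptor beads. Enzyme at 20 nM was preincubated 15 min with test compounds; peptide 500 nM and SAM 20 uM then reacted for 2 h.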
# Sfp inh: inhibitors of Bacillus subtilis Sfp phosphopantetheinyl transferase; 3.5% of 310,000 active; Q9F4F7; Potency, µM, for inactives: largest response in the series, negative = inhibition, most hits filed as inhibitors; Biochemical Sfp PPTase activity, qHTS;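 also: the enzyme is Sfp with the accession as filed and its product quenches rhodamine fluorescence; 0% = enzyme reaction without inhibitor and -100% = no enzyme wells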
#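 Sfp 15 nM + cpd, 15 min RT; start w/ rhodamine-CoA 5 uM, BHQ-2-YbbR 12.5 uM (final); 50 mM Hepes pH 7.6, 10 mM MgCl2, 0.01% NP-40, 0.01% BSA; read 525/598 nm at 0 and 30 min.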
# HP1b binding inh: HP1-beta chromodomain-methylated histone interaction inhibition; P83916; AlphaScreen HP1-beta / biotin-H3K9me3 peptide binding; Potency, µM (doses to about 114 µM), inactives show at the highest dose activity change, negative = inhibition, most hits filed as inhibitors; 0.56% of 390,000 active; AID 540317; also: nearly all actives have a fitted effect of over 70% in size
#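 AlphaScreen: HP1-beta (50 nM) preformed 30 min with biotin-H3(1-18)K9me3 peptide (50 nM) in PBS pH 7.4, 0.01% Tween-20. Compound added for 30 min at RT, then streptavidin donor/nickel chelate acceptor beads (10 ug/mL) for 30 min.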
# Starred values were filed as active, the others as inactive; ? = inconclusive; nt = not tested or not shown; [ ] = remark or other dose. The list is not random: actives were taken first. Their share in the collection is about 12%. Calls follow the shape of the dose curve; as a rule, active = well fitted curve in the direction sought with a large enough effect; inconclusive = small, poorly fitted or top-dose-only effect, or another doubt; inactive = no such curve, though single readings can be large; an effect the other way counts as inactive or inconclusive. Potency is read from the fitted curve at half-maximal effect.
SMILES,JMJD2A Tudor inh,BAZ2B block,L3MBTL1 inh,G9a block,Sfp inh,HP1b binding inh
CSc1cccc(NC(=O)Cn2ncn3c(cc4ccccc43)c2=O)c1,-24.0%,-8.9%,nt,12.0%[59 µM],nt,11.7%
COCc1nnc(NC(=O)c2ccc(S(=O)(=O)N3CCCCCC3)cc2)o1,79.4µM*,?,-1.6%,36.2%,10.9%,69.1%
CSc1nc(NCCN(C)C)c2sc3nc(-c4ccco4)c4c(c3c2n1)CCC4,89.1µM*,nt,nt,nt,nt,?
COc1ccc(Nc2nc(NCc3ccco3)nc(N/N=C/c3ccccc3)n2)cc1,?,79.4µM*,-26.6%,?,-3.1%,3.7%
CC(C)[C@H]1c2ccc(F)cc2CC[C@@]1(CCN(C)CCCc1nc2ccccc2[nH]1)OC(=O)C1CC1,nt,nt,nt,12.6µM*,44.7µM*,nt
CC(C)(C)C(=O)OCc1cc(=O)n2nc(C3CC3)sc2n1,-19.7%,-7.3%,nt,12.7%[59 µM],nt,35.7%
O=C(CBr)c1ccc([N+](=O)[O-])c(CS(=O)(=O)c2ccc(Cl)cc2)c1,?,-37.8%,nt,7.08µM*,56.2µM*,18.3%
COc1cccc(C(=O)Nc2cccc(OCc3cc(=O)n4cc(C)ccc4n3)c2)c1,-15.3%,2.6%,nt,-3.1%[59 µM],nt,23.1%[57 µM]
O=C(COC(=O)c1nc(Cl)ccc1Cl)Nc1ccc(Cl)cn1,1.0%,2.7%,-0.2%,16.3%[12.7 µM],nt,31.8%
COc1ccc(CCN(C)C(=O)C2CCN(Cc3ccccc3)CC2)cc1OC,22.4µM*,12.2%,?,11.1%,-6.6%,?
CCOc1ccccc1C(=O)Nc1ccccc1C(N)=O,-11.5%,13.4%,nt,-30.9%[12.7 µM],-0.7%,17.5%
COCCN(C(=O)Cc1cccs1)c1nnc(-c2ccncc2)s1,-24.3%,79.4µM*,nt,?,7.2%,4.9%
Cc1ccc2nc(N3C(=O)C(O)=C(C(=O)c4ccco4)C3c3ccc(C)o3)sc2c1 (stereo unspecified),10µM*,50.1µM*,nt,39.8µM*,?,-8.4%[57 µM]
CC1CCc2c(sc(/N=C/N(C)C)c2C#N)C1 (stereo unspecified),-30.8%,39.8µM*,-6.9%,22.4µM*,4.9%,-3.7%
O=C1c2ccccc2C(=O)N1CC(O)Cn1nnc2ccccc21 (stereo unspecified),-8.2%,-3.9%,-3.6%,9.9%[59 µM],6.4%,31.6%
COC1=C(Nc2ccc(OC)cc2)C(=O)C(OC)=C(Nc2ccc(OC)cc2)C1=O,-12.3%,nt,nt,nt,nt,10.9%
O=C(C1CCN(S(=O)(=O)c2ccc(F)cc2)CC1)N1CC=C(c2ccccc2)CC1,-6.3%,-3.3%,-6.0%,14.1µM*,9.3%,19.8%
Cc1ccnc(NC(c2ccsc2)c2ccc3ccc(C)nc3c2O)c1 (stereo unspecified),?,?,-25.0%,-151.7%[59 µM],?,?
CCOc1ccc(-n2c(-c3ccccc3)nnc2-c2ccccc2)cc1,5.5%,0.5%,-7.2%,8.8%,-1.0%,1.7%
CCN(C(=O)Cc1c(C(=O)O)c(C)cn1C)c1cccc(Cl)c1,-1.0%,-3.9%,nt,2.9%[59 µM],nt,18.8%
Cc1cccc(COCC(CC(C)C)N2CCN(C(=O)c3ccc(C(F)(F)F)cc3)CCC2=O)c1 (stereo unspecified),-9.9%,-4.9%,2.5%,?,5.3%,28.5%
CCOc1ccc(NC(=O)Cn2cc(C(=O)c3ccccc3)c(=O)c3cc4c(cc32)OCCO4)cc1,-13.2%,-12.7%,nt,-34.7%[59 µM],nt,42.1%
CC(C)(C)c1cc(C(=O)/C=C/c2ccc(C(=O)O)cc2)cc(C(C)(C)C)c1,nt,nt,nt,nt,-3.8%,nt
Cc1ccc(S(=O)(=O)N(C)c2ccc(C(=O)NCc3ccccc3F)cc2)cc1,-3.7%,-1.3%,11.3%,50.1µM*,nt,25.3%
COc1ccc(N2CCN(c3oc(-c4ccc(COc5cccc(C)c5)o4)nc3C#N)CC2)cc1,?,?,nt,?,nt,19.1%
SMILES,JMJD2A Tudor inh,BAZ2B block,L3MBTL1 inh,G9a block,Sfp inh,HP1b binding inh
CN(CC(=O)Nc1ccc(N2CCOCC2)cc1)C(=O)CCc1ccccc1Cl,-23.4%,?,-7.5%,25.1µM*,nt,-14.3%
Cc1c(Cl)c([N+](=O)[O-])nn1CC(=O)N1CCN(C23CC4CC(CC(C4)C2)C3)CC1,-21.0%,-4.4%,nt,44.7µM*,-27.9%,-5.1%
CC(C)CC(=O)N1CCN(Cc2ccc(Br)cc2)CC1,20µM*,-32.2%,11.9%,31.6µM*,-13.4%,?
CCCN1C(=O)c2ccccc2NC1c1ccc(OC)c(COc2cccc(C)c2C)c1 (stereo unspecified),-6.2%[57.1 µM],nt,nt,nt,nt,11.3%[57 µM]
C=CCSC1=C(C#N)C(c2ccccc2OC)CC(=O)N1 (stereo unspecified),-6.7%,12.8%,-1.4%,?,56.2µM*,26.1%
CCCN(CCC)S(=O)(=O)c1ccc(C(=O)Nc2nnc(COC)o2)cc1,3.4%,?,4.5%,26.0%,14.5%,49.4%
CCOc1ccccc1NC(=O)C(C)N(c1ccccc1)S(C)(=O)=O (stereo unspecified),5.5%,-0.8%,nt,-9.9%[59 µM],nt,14.9%
COc1ccc2c(c1)CCc1c(C(=O)Nc3c(C)nn(Cc4c(Cl)cccc4Cl)c3C)noc1-2,-14.3%,-1.1%,nt,-44.9%[59 µM],nt,21.5%
O=c1sc(/C=N/Nc2ccccc2)c(Cl)n1Cc1ccccc1,-21.5%,?,-1.4%,14.1µM*,50.1µM*,12.0%
CCCCn1c(N)c(N(CCOC)C(=O)c2cc(-c3ccc(F)cc3)nc3ccccc23)c(=O)[nH]c1=O,-10.0%,2.1%,-7.0%,44.7µM*,nt,35.9%
O=c1[nH]c(C2CCN(S(=O)(=O)c3ccccc3)CC2)nc2c1nnn2Cc1ccccc1,50.1µM*,-8.9%,2.2%,?,-7.0%,1.0%
Cc1cccc(-c2nc(C#N)c(NCc3ccco3)o2)c1,-22.1%,50.1µM*,?,44.7µM*,-5.4%,13.2%
Cc1ccc2c(cnn2C(=O)CCC(=O)NCc2cccc(Cl)c2)c1,-14.8%,11.1%,0.2%,44.7µM*,-23.5%,29.2%
COc1ccccc1N1CCN(CCCCN2C(=O)CCC2=O)CC1,nt,nt,nt,-9.2%[59 µM],-10.6%,nt
Cc1ccc(S(=O)(=O)CCC(=O)c2ccc(F)cc2)cc1,-3.4%,7.8%,nt,126.4%,5.9%,49.0%
CCN1CCN(C(=O)Nc2cccc3ccccc23)CC1,-0.7%,?,nt,39.8µM*,0.4%,21.0%
O=C(CSc1nnc(-c2ccccc2)c2ccccc12)NCC1CCCO1 (stereo unspecified),nt,nt,-6.1%,-11.8%,-29.0%,nt
CCOC(=O)c1cc(-c2ccccc2)n(CC(=O)NCc2ccccc2OC)c1C,-13.1%,-1.1%,nt,-0.6%[59 µM],nt,22.3%
